Autofluor 339 = intrinsic fluorescence of library compounds, ex339/em460 – biochemical, MLSMR library, data from DPM-DC assay, artefact control, profiling panel; compound autofluorescence, ex339/em460 nm, NADH buffer; stronger effect = higher value; 1 = no-compound wells, NADH background; fluorescence fold increase at 10 µM; actives 5.5% (n = 65,000); AID 709;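 active = at 10 µM, mean starting fluorescence two-fold or more over control wells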;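 note: signal is the first read of a kinetic run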
M1 antag = M1 muscarinic receptor (rat) antagonism. P08482. B-score at 10 µM. actives 3.4% (n = 64,000). CHO-M1 cells, Fluo-4 calcium, ACh EC80 antagonist mode; stronger effect = lower value. AID 628;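 active = calcium fluorescence response, raw or row-and-column corrected B-score, differing from the plate sample mean either way at a set confidence level, mostly lower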
Target sequence (P08482 whole entry, looked up): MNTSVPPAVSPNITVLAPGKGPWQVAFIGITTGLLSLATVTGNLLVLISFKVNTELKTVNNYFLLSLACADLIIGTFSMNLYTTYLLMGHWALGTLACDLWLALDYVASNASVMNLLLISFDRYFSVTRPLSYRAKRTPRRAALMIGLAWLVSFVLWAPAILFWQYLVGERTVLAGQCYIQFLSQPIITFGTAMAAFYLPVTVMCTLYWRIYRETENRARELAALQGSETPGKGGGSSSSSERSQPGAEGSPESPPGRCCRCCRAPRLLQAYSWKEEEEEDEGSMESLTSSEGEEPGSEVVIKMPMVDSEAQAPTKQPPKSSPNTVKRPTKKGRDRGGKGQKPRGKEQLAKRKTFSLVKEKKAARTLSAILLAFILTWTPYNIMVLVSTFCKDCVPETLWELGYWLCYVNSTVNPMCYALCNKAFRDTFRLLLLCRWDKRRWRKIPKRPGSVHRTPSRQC
Abs 340nm = compounds absorbing at 340 nm. compound absorbance at 340 nm, fold over control. fold change at 10 µM. 65,000 tested, under 10 active;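 active = at 10 µM dose, initial 340 nm absorbance at least 2 fold that of control wells; inactive = change under 2 fold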;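 note: initial absorbance extrapolated from kinetic A340 decline of NADH oxidation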
M1 agonist = activates the M1 muscarinic receptor. AID 626. CHO-M1 cells, Fluo-4 calcium fluorescence, agonist mode; stronger effect = higher value. actives 3% (n = 64,000). B-score at 10 µM;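 active = fluorescence rise, raw or as B-score row- and column-corrected plate score, outside the 99.7% band of its plate's samples, either direction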
WNV NS2B-NS3 inh = WNV NS2B-NS3 proteinase inhibition. P06935. WNV NS2B-NS3 protease, fluorogenic substrate Ex360/Em465; stronger effect = lower value. z-score (concentration not given with the values). actives 0.18% (n = 65,000). AID 577; in the data active = z-score below about -3
BAP1 inh = blocks human BAP1 ubiquitin-AMC hydrolysis | recombinant BAP1, Ub-AMC hydrolysis fluorescence kinetic; stronger effect = lower value | Q92560 | calls only at 20 µM | actives 0.48% (n = 72,000);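 active = activity remaining at or below 50% of control, provided the compound also passes the data quality filters; inactive = the rest, including low values that fail the filters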;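 note: 100% = DMSO wells rate and 0% = substrate alone blank rate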
Starred values were filed as active, the others as inactive; i = inactive; · = not tested or not shown. Hits are enriched below; roughly 9.7% of the tested compounds scored in any of these assays.

SMILES	Autofluor 339	M1 antag	Abs 340nm	M1 agonist	WNV NS2B-NS3 inh	BAP1 inh
COc1ccc(C)cc1NC(=O)c1ccoc1C	1.1	0.0095	1	-0.00091	0.86	i
Cc1cc(Oc2ccccc2)nc2ccc(O)cc12	2.1*	0.44	1.1	0.77	-0.49	i
O=C(Nc1ccc(S(=O)(=O)N2CCCCCC2)cc1)c1ccco1	1	-0.088	0.98	-0.85	0.23	i
Cc1cccc2cc(C#N)c(NCCCn3ccnc3)nc12	2.6*	0.9	0.98	0.062	1.1	·
Cc1ccc(-c2nc3ccccc3[nH]2)s1	2.5*	0.22	1.1	-0.57	-0.6	·
CCOC(=O)C1CCCN(c2nc3ccccc3nc2C(C#N)C(=O)OC(C)COC)C1 (stereo not given)	1.2	-1.7	1	2.9	0.12	i
CCOC(=O)c1c(C)nc2ncccn12	2.1*	0.012	1	-0.46	-0.38	·
CCCC(=O)Nc1ccc2c(c1)C(=O)N(CCC(=O)O)C2=O	3.8*	0.038	1.1	0.26	0.64	i
Cn1c(=O)n(Cc2ccccc2Cl)c2ccccc21	·	·	·	·	·	i
Cc1cc(C)nc(/N=C(\N)Nc2cccc(F)c2)n1	·	·	·	·	·	i
CCCc1cc(=O)oc2cc(C)c3c(C)coc3c12	2.1*	-0.9	1	-0.4	1.8	·
CC(C)c1ccc(C(Nc2ccccn2)c2ccc3cccnc3c2O)cc1 (stereo not given)	·	·	·	·	·	i
COc1ccc(C2C3=C(CC(C)(C)CC3=O)OC3=C2C(=O)CC(C)(C)C3)cc1[N+](=O)[O-]	·	·	·	·	·	i
O=C(O)CCN1C(=O)c2ccc(NC(=O)c3cccs3)cc2C1=O	3.6*	-0.12	1.1	0.35	0.31	i
COc1ccc2[nH]c(=O)c(CN(C(=O)NC3CCCCC3)C3CCCCC3)cc2c1	2.8*	0.82	1.1	0.51	0.52	·
C=CCn1c(COc2ccccc2)nnc1SCC(=O)Nc1ccc2c(c1)OCCO2	1.2	0.49	1.1	0.013	-0.73	i
COCCNC(=O)NC1(C(F)(F)F)Oc2ccc(Cl)cc2O1 (stereo not given)	0.79	0.2	1	-0.13	0.33	·
CCOC(=O)CCc1c(C)c2ccc(OC(C)C(=O)OCC)c(C)c2oc1=O (stereo not given)	3.8*	-0.27	1.1	0.35	0.65	i
CC(C)Cc1nc(N2CCOCC2)c(C#N)c2c1COC(C)(C)C2	2.4*	0.047	1.1	-2.6	-0.38	i
N#Cc1nc(-c2cccs2)oc1N1CCN(Cc2ccccc2)CC1	3.8*	0.19	1.1	0.007	1.4	i
CCN1C=C(C(=O)OC)C(c2cccc(C)c2)C(C(=O)OC)=C1	2.2*	-0.32	1.1	-0.036	2.6	·
CC(C)(C)c1ccc(-c2nc(C#N)c(NCc3ccncc3)o2)cc1	1.8	-0.073	1	-0.53	-0.46	i
CCOc1ncccc1C(=O)Nc1ccc(-c2cn3ccsc3n2)cc1	2.1*	0.0053	1.1	1.9	0.27	i
c1ccc(Cc2nnc3n2CCCCC3)cc1	1	-0.11	0.96	-0.51	0.86	i
CCOC(=O)Cc1c(C)nc2c(-c3ccccc3)c[nH]n2c1=O	2.2*	-0.53	1.1	0.8	-1.2	·
SMILES	Autofluor 339	M1 antag	Abs 340nm	M1 agonist	WNV NS2B-NS3 inh	BAP1 inh
CCOc1cc(CNc2ccc3[nH]c(=O)[nH]c3c2)ccc1OCC(=O)NC(C)(C)C	3.8*	-0.97	1.1	7.4*	0.79	i
O=C(NS(=O)(=O)c1ccc(NC(=O)C2CCCO2)cc1)c1ccccc1 (stereo not given)	1	0.12	1	-0.24	-0.74	i
COCCN(Cc1cc2cc3c(cc2[nH]c1=O)OCO3)C(=O)c1cccs1	2.7*	0.5	1.1	-0.43	-0.98	i
CCc1cc(=O)oc2cc(OC(C)=O)cc(OC(C)=O)c12	2.4*	0.62	1	0.59	4.8	·
CCc1cc(=O)oc2cc(OCC(=O)OC)c(Cl)cc12	1.6	0.78	1.1	-0.49	2.1	·
CCN1CCN(Cc2ccc(NC(=O)Nc3ccc(OC)cc3)cc2)CC1	1.1	-1.2	0.98	-0.64	-0.9	i
CCOC(=O)CC1(CC(=O)OCC)NC(=O)c2c(C)sc(C(=O)OCC)c2N1	3*	0.03	1	-0.74	1.1	i
O=C(Nc1ccc2c(c1)C(=O)N(c1cccc(O)c1)C2=O)c1ccc(Br)cc1	·	·	·	·	·	i
Cc1ccc(-c2nc(C#N)c(N3CCCCC3)o2)cc1	2.2*	0.81	1.1	1.4	0.93	·
COc1cc(CNc2ccc3[nH]c(=O)[nH]c3c2)cc(Cl)c1OCC(=O)NC(C)(C)C	3*	-0.78	1.1	-1.4	0.24	i
Cc1ccc([N+](=O)[O-])c(NC(=O)c2ccc([N+](=O)[O-])cc2)c1	·	·	·	·	·	i
CN1CCN(S(=O)(=O)c2ccc(NC(=O)c3ccc(F)cc3)cc2)CC1	1	3.5*	0.99	0.2	-0.53	i
Cc1cc(N2CCN(C3CCCC3)CC2)n2c(nc3ccccc32)c1C#N	2.5*	-1.3	1	0.36	1.6	i
O=C(O)CCc1ccc(-c2ccccc2)n1CC1CCCO1 (stereo not given)	4*	0.46	1	0.094	-0.07	i
Cc1nn2c(C(F)(F)F)cc(-c3ccc(Cl)cc3)nc2c1C(=O)N1CCCCCC1	·	·	·	·	·	i
Cc1ccc(C)c(N(CC(N)=O)S(C)(=O)=O)c1	1.1	2.1*	1	0.067	0.67	i
Cc1ccc(S(=O)(=O)NC(C)(C)CN2CCN(C(c3ccccc3)c3ccccc3)CC2)cc1	·	·	·	·	·	i
Cc1cccc(C)c1NC(=O)c1ccccc1NC(=O)c1ccccc1	·	·	·	·	·	i
Cc1ccccc1N(CC(N)=O)S(C)(=O)=O	1.2	0.035	1	0.56	0.62	i
CCN1CCCC1Cn1cnc2c([nH]c3ccc(C)cc32)c1=O (stereo not given)	2.3*	-0.075	1	0.3	0.63	·
COC(=O)c1ccccc1NS(=O)(=O)c1ccc2c3c(cccc13)C(=O)N2	2.8*	-0.73	1	-0.14	-1.5	i
O=C(Nc1ccc2[nH]c3c(c2c1)CCCC3)c1ccco1	1.1	-0.16	1	3*	-1	i
O=C(O)c1cccc(N2CCCC2=O)c1	1.1	0.054	0.99	-0.53	0.07	i
O=C(Cn1c2ccccc2c(=O)c2ccccc21)NCc1ccco1	·	·	·	·	·	i
CCCCOc1ccccc1C1C(C(=O)OC)=CN(CC)C=C1C(=O)OC	2.2*	-0.97	1.1	-1.3	2.3	·
